Results published in PubChem BioAssay AID1159580 (chemical genetic matrix, 2015).
Screen size: about 5,500 compounds; about 2,000 (36%) were called active. Roughly 18% stayed inconclusive and do not appear here. The list shows a part of the results. A number with no mark means an inactive call. Rule as the data show it: active = normalized growth mostly below about 0.91 (no sharp cut-off); inconclusive = no clear call, values can overlap the other calls; inactive = mostly above about 0.92.

Assay: chemical genetic growth profiling, strain panel (AID 1159580);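 also: tested at 20 µM; growth read once vehicle control cultures reached saturation at 30 °C; 1 = growth at the plate median or of vehicle wells; lower values mean less growth of the strain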
Details: S. cerevisiae deletion strains, growth OD

C1CCN2CC3CC(CN4CCCCC34)C2C1 (centres undefined)
normalized growth (locus YAL013W, strain DEP1, hits give low values): 1.01
normalized growth (locus YAL021C, strain ccr4, hits give low values): 1
normalized growth (locus YAL026C, strain drs2, hits give low values): 1.03
normalized growth (locus YAL030W, strain snc1, hits give low values): 1.01
normalized growth (locus YBL061C, strain skt5, hits give low values): 1.02
normalized growth (locus YBR009C, strain hhf1, hits give low values): 1.02
normalized growth (locus YBR021W, strain FUR4, hits give low values): 1
normalized growth (locus YBR023C, strain chs3, hits give low values): 1.02
normalized growth (locus YBR171W, strain sec66, hits give low values): 1.03
normalized growth (locus YBR229C, strain ROT2, hits give low values): 1.01
normalized growth (locus YBR231C, strain swc5, hits give low values): 1.01
normalized growth (locus YBR279W, strain paf1, hits give low values): 1.02
normalized growth (locus YCL011C, strain gbp2, hits give low values): 1.02
normalized growth (locus YCL016C, strain dcc1, hits give low values): 1.02
normalized growth (locus YCL029C, strain bik1, hits give low values): 1.01
normalized growth (locus YCL061C, strain MRC1, hits give low values): 1.02
normalized growth (locus YCL069W, strain vba3, hits give low values): 1.03
normalized growth (locus YCR088W, strain abp1, hits give low values): 1.03
normalized growth (locus YDL005C, strain med2, hits give low values): 1.03
normalized growth (locus YDL035C, strain GPR1, hits give low values): 1.01
normalized growth (locus YDL040C, strain nat1, hits give low values): 1.01
normalized growth (locus YDL074C, strain BRE1, hits give low values): 1.01
normalized growth (locus YDL101C, strain DUN1, hits give low values): 0.997
normalized growth (locus YDL134C, strain PPH21, hits give low values): 1
normalized growth (locus YDL185W, strain tfp1, hits give low values): 1.01
normalized growth (locus YDL192W, strain arf1, hits give low values): 1.01
normalized growth (locus YDR001C, strain nth1, hits give low values): 1.02
normalized growth (locus YDR069C, strain doa4, hits give low values): 1.03
normalized growth (locus YDR101C, strain arx1, hits give low values): 1.01
normalized growth (locus YDR137W, strain rgp1, hits give low values): 1.02
normalized growth (locus YDR150W, strain NUM1, hits give low values): 1.01
normalized growth (locus YDR159W, strain sac3, hits give low values): 1.03
normalized growth (locus YDR162C, strain NBP2, hits give low values): 0.993
normalized growth (locus YDR195W, strain ref2): 0.99
normalized growth (locus YDR297W, strain sur2, hits give low values): 1.01
normalized growth (locus YDR318W, strain mcm21, hits give low values): 0.654 (active)
normalized growth (locus YDR334W, strain swr1, hits give low values): 1.03
normalized growth (locus YDR335W, strain msn5, hits give low values): 1.04
normalized growth (locus YDR388W, hits give low values): 1
normalized growth (locus YDR392W, strain spt3, hits give low values): 0.929
normalized growth (locus YDR502C, strain sam2, hits give low values): 0.974
normalized growth (locus YEL003W, strain gim4, hits give low values): 1.03
normalized growth (locus YEL037C, strain rad23, hits give low values): 1.02
normalized growth (locus YEL061C, strain CIN8 (second series), hits give low values): 1.03
normalized growth (locus YEL061C, strain CIN8, hits give low values): 1.01
normalized growth (locus YER015W, strain faa2, hits give low values): 1.01
normalized growth (locus YER016W, strain bim1, hits give low values): 1.03
normalized growth (locus YER110C, hits give low values): 1.02
normalized growth (locus YER111C, strain swi4, hits give low values): 1.02
normalized growth (locus YER155C, strain BEM2 (second series), hits give low values): 1.05
normalized growth (locus YER155C, strain BEM2, hits give low values): 1.01
normalized growth (locus YER167W, strain BCK2, hits give low values): 1.01
normalized growth (locus YFR010W, strain ubp6, hits give low values): 1.02
normalized growth (locus YGL078C, strain dbp3, hits give low values): 0.983
normalized growth (locus YGL086W, strain mad1, hits give low values): 0.901 (active)
normalized growth (locus YGL167C, strain pmr1, hits give low values): 1.02
normalized growth (locus YGL173C, strain kem1, hits give low values): 1.03
normalized growth (locus YGL227W, strain vid30, hits give low values): 1.02
normalized growth (locus YGL240W, strain doc1, hits give low values): 1.03
normalized growth (locus YGL248W, strain PDE1, hits give low values): 0.998
normalized growth (locus YGL253W, strain hxk2, hits give low values): 1.02
normalized growth (locus YGR078C, strain PAC10, hits give low values): 1
normalized growth (locus YGR135W, strain pre9, hits give low values): 0.838 (active)
normalized growth (locus YGR229C, strain SMI1, hits give low values): 1.01
normalized growth (locus YGR252W, strain gcn5, hits give low values): 0.732 (active)
normalized growth (locus YHR013C, strain ard1, hits give low values): 1.01
normalized growth (locus YHR027C, strain rpn1, hits give low values): 1.01
normalized growth (locus YHR030C, strain SLT2, hits give low values): 1.01
normalized growth (locus YHR079C, strain IRE1 (second series), hits give low values): 0.999
normalized growth (locus YHR094C, strain hxt1, hits give low values): 1.01
normalized growth (locus YHR129C, strain ARP1, hits give low values): 1
normalized growth (locus YHR142W, strain chs7, hits give low values): 1
normalized growth (locus YHR200W, strain rpn10, hits give low values): 1
normalized growth (locus YIL066C, strain RNR3, hits give low values): 1.02
normalized growth (locus YIL073C, strain SPO22, hits give low values): 1.07
normalized growth (locus YIL125W, strain kgd1, hits give low values): 1
normalized growth (locus YIR030C, strain dcg1, hits give low values): 1.01
normalized growth (locus YJL092W, strain hpr5, hits give low values): 1.03
normalized growth (locus YJL095W, strain BCK1 (second series), hits give low values): 1.02
normalized growth (locus YJL095W, strain BCK1, hits give low values): 0.995
normalized growth (locus YJL115W, strain asf1, hits give low values): 1.03
normalized growth (locus YJL129C, strain trk1, hits give low values): 1.02
normalized growth (locus YJL134W, strain LCB3, hits give low values): 1.01
normalized growth (locus YJL154C, strain vps35, hits give low values): 1.02
normalized growth (locus YJL164C, strain tpk1, hits give low values): 1.01
normalized growth (locus YJL166W, strain qcr8, hits give low values): 1.02
normalized growth (locus YJL168C, strain set2, hits give low values): 1.01
normalized growth (locus YJL187C, strain SWE1 (second series), hits give low values): 1.01
normalized growth (locus YJL187C, strain SWE1, hits give low values): 1.02
